# Inconclusive results are not listed. Active and inactive are the calls of the source. Calls follow the shape of the dose curve; as a rule, active = well fitted cell-killing curve with a large enough effect; inconclusive = small, poorly fitted or top-dose-only effect; inactive = flat fitted curve, though single readings scatter.
# Experiment: Cell Viability - LYMP2-023 (AID 975);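 also: cellular ATP measured by luciferase luminescence as viability proxy; cells exposed to compound for 24 hours at 37 °C; nearly all actives have a fitted effect of over 55% in size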
# Conditions: LYMP2-023 lymphoblastoid cell viability; series mostly up to 92.2 µM
# Method in brief: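 Concentration-dependent drop in intracellular ATP measures acute cytotoxicity in a human lymphoblastoid line treated for 24 hours in complete culture medium. AC50 values are taken from Hill-equation fits of qHTS data.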
row,Structure (SMILES),outcome
1,Nc1ccccc1N,inactive
2,Cc1ccc(N)cc1O,inactive
3,CC(=O)O[C@@H]1CC(C)=C2[C@H]1[C@H](C)CC[C@H]2/C=C(\C)C(=O)O,inactive

# Experiment: Cell Viability - LYMP2-025 (AID 976);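 also: cells exposed to compound for 24 h at 37 °C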
# Conditions: LYMP2-025 lymphoblastoid cell viability; series mostly up to 92.2 µM
# Method in brief: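 In qHTS format, LYMP2-025 lymphoblastoid cells in complete culture medium received compound for 24 hr; ATP-based CellTiter-Glo signal gave viability, with AC50 derived by Hill equation.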
row,Structure (SMILES),outcome
1,Nc1ccccc1N,inactive
2,Cc1ccc(N)cc1O,inactive
3,CC(=O)O[C@@H]1CC(C)=C2[C@H]1[C@H](C)CC[C@H]2/C=C(\C)C(=O)O,inactive

# Experiment: Cell Viability - LYMP2-007 (AID 979);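 also: cells exposed to compound for 24 h before reading; nearly all actives have a fitted effect of over 60% in size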
# Conditions: LYMP2-007 lymphoblastoid cell viability; series mostly up to 92.2 µM
# Method in brief: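 Acute toxicity is scored as a concentration-dependent fall in intracellular ATP in human lymphoblastoid cells treated 24 hr at 37 C, measured by luciferase luminescence; Hill-equation modelling yields AC50.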
row,Structure (SMILES),outcome
1,Nc1ccccc1N,inactive
2,Cc1ccc(N)cc1O,inactive
3,CC(=O)O[C@@H]1CC(C)=C2[C@H]1[C@H](C)CC[C@H]2/C=C(\C)C(=O)O,inactive

# From PubChem BioAssay (NCATS)
